Assay outcomes from PubChem.
An excerpt weighted towards active compounds, which were near 2.5% of everything screened.
Vaccinia mCherry – inhibitors of vaccinia virus infection (mCherry reporter signal) | Vaccinia virus mCherry reporter infection, fluorescence | Potency, µM (top dose mostly 36.5 µM), most hits filed as inhibitors | 0.63% of 310,000 active; calls by dose curve; tested in A549 cells; note: nearly all actives have a fitted effect of over 35% in size
VACV Venus inh – vaccinia inhibition (Venus reporter). 0.46% of 330,000 active. Potency, µM (titrated, usually from 36.5 µM), most hits filed as inhibitors. Vaccinia virus Venus reporter expression, fluorescence; calls by dose curve; tested in A549 cells; note: nearly all actives have a fitted effect of over 30% in size
Lassa entry inh – inhibitors of Lassa virus binding or cell entry; Lassa virus pseudotype entry inhibition, cell reporter; 1.2% of 300,000 active; Potency, µM (titrated, usually from 37.9 µM), usual class: inhibitors; calls by dose curve; tested in HEK293 cells; note: nearly all actives have a fitted effect of over 50% in size
MARV entry inh – Marburg virus entry inhibition; Potency, µM (titrated, usually from 37.8 µM), most hits filed as inhibitors; Marburg virus pseudotyped entry inhibition, cell reporter; 1.8% of 300,000 active; AID 540276; calls by dose curve; tested in HEK293 cells
Of the large screens only hits and unclear results are named; the others gave an inactive call; ! = a repeat was not active.

CC1=C(N2CC2)C(=O)C(CO)=C(N2CC2)C1=O	Vaccinia mCherry 0.355µM, VACV Venus inh 0.355µM, Lassa entry inh 0.112µM, MARV entry inh inconclusive
CCCC(c1nnnn1Cc1ccc(F)cc1)N1CCN(C)CC1 (stereo not drawn)	none
Cc1ccc(C)c(-c2csc(N/N=C/c3ccco3)n2)c1	Vaccinia mCherry inconclusive, Lassa entry inh 2µM, MARV entry inh 5.01µM
O=C(C[n+]1cccc(Br)c1)c1ccc(Br)cc1	none (no result: Lassa entry inh, MARV entry inh)
Cc1ccc2c(c1)cc(C(=O)NCc1ccccc1)n2C	Vaccinia mCherry inconclusive, Lassa entry inh inconclusive, MARV entry inh 0.63µM
O=C(Nc1nc(-c2ccccn2)cs1)c1ccccc1-n1cnnn1	Vaccinia mCherry 1.26µM (no result: Lassa entry inh, MARV entry inh)
C[C@@H]1CN(C2CCN(S(=O)(=O)c3ccc4ccccc4c3)CC2)C[C@H](C)O1	none (no result: Vaccinia mCherry, VACV Venus inh, Lassa entry inh)
CCN(CC)CCNCC1C(=O)O[C@@H]2C[C@@]3(C)CCC[C@H](C)C3=C[C@H]12 (stereo partly drawn)	Vaccinia mCherry 4.5µM, VACV Venus inh 10µM, Lassa entry inh inconclusive
Cc1cnc(-n2ncc(C(=O)N(C)CC3COCCO3)c2C2CC2)nc1-c1cccs1 (stereo not drawn)	none (no result: Lassa entry inh, MARV entry inh)
CCCC/C(O)=C1\C(=O)CCCC1=NCCc1c(C)[nH]c2ccc(OC)cc12	Vaccinia mCherry inconclusive, Lassa entry inh inconclusive, MARV entry inh 8.91µM
N=c1c2c(n(Cc3ccc(Cl)cc3Cl)c3c1CCC3)CCCC2	VACV Venus inh inconclusive, Lassa entry inh 3.98µM, MARV entry inh inconclusive (no result: Vaccinia mCherry)
CC(=O)c1ccc(Nc2nc(=O)c3cccnc3s2)cc1	Vaccinia mCherry inconclusive, Lassa entry inh inconclusive, MARV entry inh inconclusive
O=C(O)[C@@H](O)c1ccco1	none (no result: Vaccinia mCherry, VACV Venus inh, Lassa entry inh)
CC1CCC(C)(NS(=O)(=O)OCC(Cl)(Cl)Cl)CC1 (stereo not drawn)	none (no result: Lassa entry inh, MARV entry inh)
CC1CN(S(=O)(=O)c2cccc(C(=O)Nc3ccc4c(c3)CCC4)c2)CC(C)O1 (stereo not drawn)	Vaccinia mCherry inconclusive, Lassa entry inh inconclusive, MARV entry inh 11.2µM
COC(=O)c1ccc(NC(=O)Nc2ccc3c(c2)OCO3)cc1	MARV entry inh inconclusive
CCn1c2ccccc2c2cc(/C=N/n3cn[nH]c3=S)ccc21	MARV entry inh 10µM (no result: Vaccinia mCherry, VACV Venus inh)
COc1ccc(-c2cc(C(=O)Nc3ccccc3O)c3ccccc3n2)cc1OC	none
CC(/C=C\c1cccnc1)=C/C(=O)O	Lassa entry inh inconclusive, MARV entry inh inconclusive (no result: Vaccinia mCherry)
CC[C@@]1(O)C(=O)OCc2c1cc1n(c2=O)Cc2cc3c(NC(=O)CN)cccc3nc2-1	Vaccinia mCherry inconclusive, VACV Venus inh inconclusive, MARV entry inh inconclusive
O=Cc1ccc(N2CCOCC2)cc1	none (no result: Lassa entry inh, MARV entry inh)
CC(C)(C)NC(=O)CSc1nc2ccc(NC(=O)CSc3nnnn3Cc3ccccc3)cc2s1	Vaccinia mCherry inconclusive, VACV Venus inh inconclusive, Lassa entry inh inconclusive, MARV entry inh 8.91µM
CCCOc1ccc(CS[C@@H](CC(=O)O)C(=O)O)cc1	none (no result: Vaccinia mCherry, VACV Venus inh, Lassa entry inh)
O=C(NC(=S)Nc1ccc(F)c(Cl)c1)C1CC1	Lassa entry inh inconclusive
COC(=O)c1cc2oc3ccccc3c2n1CC(=O)Nc1ccccc1OC	none (no result: Vaccinia mCherry)
COC(=O)C/C=C/[C@@H](C)[C@@H](/C=N/OC[C@@H](O)COCc1ccco1)NS(=O)(=O)c1ccc(C)cc1	none (no result: Vaccinia mCherry, VACV Venus inh, Lassa entry inh)
CCN(CC)S(=O)(=O)c1ccc(-c2nnc(SCC(=O)N3c4ccccc4CC3C)n2CC)cc1 (stereo not drawn)	Lassa entry inh inconclusive, MARV entry inh inconclusive
COc1ccc2c(-c3ccccc3)cc(SCC(N)=O)nc2c1	Lassa entry inh inconclusive, MARV entry inh 5.6µM
Cc1nc2ccccc2nc1CN1CCOc2ccc(C(C)(O)COc3ccccc3)cc2C1 (stereo not drawn)	none (no result: Lassa entry inh, MARV entry inh)
c1ccc2c(C3=NNC(=NC4CCCCC4)SC3)c[nH]c2c1	none (no result: Vaccinia mCherry, VACV Venus inh)
CS(=O)(=O)Nc1ccc([N+](=O)[O-])cc1Oc1ccccc1	Lassa entry inh 0.0164µM!, MARV entry inh inconclusive
C[S+](=O)([O-])c1sc(C(=O)NC(=S)NC2CCC(OC(F)(F)F)CC2)c2c1C=CCC2 (stereo not drawn)	none (no result: Vaccinia mCherry, VACV Venus inh, Lassa entry inh)
CC1CCN(c2nc3ccc(C(=O)O)cc3s2)CC1	Lassa entry inh 0.631µM, MARV entry inh inconclusive
COc1ccc([N+](=O)[O-])cc1NCc1cccc([N+](=O)[O-])c1	Vaccinia mCherry inconclusive, VACV Venus inh 10µM, Lassa entry inh inconclusive
COc1cc(/C=N/NC(=O)c2cc(-c3ccccc3OC(C)C)nc3ccccc23)ccc1O	Vaccinia mCherry 12.6µM, Lassa entry inh 5.8µM, MARV entry inh 4.61µM
Cc1c(C(=O)NCCc2ccccc2)oc2ccccc12	Lassa entry inh inconclusive, MARV entry inh 6.3µM
O=C(O)c1ccccc1SSc1ccccc1C(=O)O	none
CCC(C)NCC(=O)Nc1cc(S(=O)(=O)N(CC)c2ccccc2)ccc1Cl (stereo not drawn)	Lassa entry inh inconclusive, MARV entry inh 20.6µM
O=c1[nH]c(=O)n(-c2ccccc2)c2c1C(C(F)(F)F)(C(F)(F)F)N=C(CCC1CCCCC1)N2	Lassa entry inh 11µM, MARV entry inh inconclusive
O=c1nc(Nc2ccc(OCc3ccccc3)cc2)sc2ncccc12	Vaccinia mCherry 0.79µM, Lassa entry inh inconclusive, MARV entry inh inconclusive
O=C1N[C@H](Cc2ccccc2)COC(=O)[C@H](Cc2ccc(F)cc2)C/C=C\C[C@@H]1CC(=O)N(CCO)Cc1ccccc1	none (no result: Lassa entry inh, MARV entry inh)
